This passage reports AC50 and outcome results from PubChem BioAssay (EPA / NIEHS).

Records with an inconclusive call do not appear. Active and inactive are the calls of the source. The calls were made as follows: active = hit-call score of the fitted dose curve at least 0.9, where 1 is the maximum; inconclusive = response in the unintended direction; inactive = score below 0.9.

Chain of guinea pig Leukotriene D4 Receptor (LTD4), CYSLTR1 (gene 100135514) (Q2NNR5 whole entry, looked up): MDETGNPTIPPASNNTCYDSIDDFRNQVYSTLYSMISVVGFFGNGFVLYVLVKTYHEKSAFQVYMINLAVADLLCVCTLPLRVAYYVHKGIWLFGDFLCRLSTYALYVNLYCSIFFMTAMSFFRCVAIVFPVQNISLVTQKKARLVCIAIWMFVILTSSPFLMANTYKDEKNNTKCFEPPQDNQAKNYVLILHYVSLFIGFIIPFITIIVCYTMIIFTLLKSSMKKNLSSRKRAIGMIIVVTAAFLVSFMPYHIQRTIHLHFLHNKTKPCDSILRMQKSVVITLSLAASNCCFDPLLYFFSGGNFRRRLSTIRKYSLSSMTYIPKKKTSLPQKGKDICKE
Chain of Adenosine receptor A1 (Bos taurus) (P28190 whole entry, looked up): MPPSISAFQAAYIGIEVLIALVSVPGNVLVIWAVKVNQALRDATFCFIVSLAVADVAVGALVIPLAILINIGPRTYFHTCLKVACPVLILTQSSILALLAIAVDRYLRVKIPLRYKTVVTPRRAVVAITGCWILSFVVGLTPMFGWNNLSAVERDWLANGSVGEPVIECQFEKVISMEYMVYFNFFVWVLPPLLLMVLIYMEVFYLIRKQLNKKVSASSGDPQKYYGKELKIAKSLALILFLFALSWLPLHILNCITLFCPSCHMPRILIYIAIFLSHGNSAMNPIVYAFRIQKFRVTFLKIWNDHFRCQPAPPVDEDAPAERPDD
Chain of bovine Dopamine Receptor (DR), Non-selective Binding, DRD1 (gene 281125) (Q95136 whole entry, looked up): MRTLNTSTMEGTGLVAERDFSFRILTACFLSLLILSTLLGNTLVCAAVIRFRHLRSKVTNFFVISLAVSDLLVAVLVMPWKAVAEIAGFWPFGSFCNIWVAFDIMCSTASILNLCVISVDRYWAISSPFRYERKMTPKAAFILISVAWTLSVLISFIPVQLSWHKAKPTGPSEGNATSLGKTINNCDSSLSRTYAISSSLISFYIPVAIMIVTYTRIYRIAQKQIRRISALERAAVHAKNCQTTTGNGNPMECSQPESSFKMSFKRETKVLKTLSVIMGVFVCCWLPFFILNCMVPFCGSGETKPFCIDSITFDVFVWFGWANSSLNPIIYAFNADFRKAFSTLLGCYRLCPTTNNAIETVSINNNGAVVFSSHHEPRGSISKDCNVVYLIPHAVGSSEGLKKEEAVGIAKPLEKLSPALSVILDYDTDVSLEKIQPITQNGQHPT

The subject of one experiment is bovine Angiotensin II Receptor Type 2 (AT2), gene 407157. Put plainly: NVS_GPCR_bAT2: NovaScreen (NVS) G Protein-Coupled Receptor Assay for bovine Angiotensin II Receptor Type 2 (AT2) (AID 2283240). The gist of the method:
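Radioligand displacement on bovine cerebellar membranes, 1 hour incubation, filter-based scintillation counting; loss of signal vs DMSO. Duplicate single-point screen at 25 uM, then concentration-response to 50 uM maximum.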
In the case of `CC(=O)[O][Hg][c]1ccccc1`, the AC50 was 37.4 µM (active).

With `C=C(C)C(=O)[O][Sn]([CH2]CCC)([CH2]CCC)[CH2]CCC`, the concentration at half-maximal activity (AC50) is 25 µM (active). Turning to `O=C(Nc1ccc2[nH]ccc2c1)c1cc2cc(F)ccc2n1Cc1cccc(F)c1`, the compound was called inactive.

A further experiment deals with bovine Dopamine Receptor (DR), Non-selective Binding, DRD1 (gene 281125) (UniProt Q95136). Put plainly: NVS_GPCR_bDR_NonSelective: NovaScreen (NVS) G Protein-Coupled Receptor Assay for bovine Dopamine Receptor (DR), Non-selective Binding (AID 2283241). In short, it runs like this:
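Filter-based radioligand binding with bovine striatal membrane, incubated 1 h; DMSO as negative baseline. Initial duplicate single-point test at 25 uM preceded concentration series for actives.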
On to `CCC(=O)C(CC(C)N(C)C)(c1ccccc1)c1ccccc1` (stereo not drawn), for which the half-maximal activity concentration (AC50) was 6.89 µM (active). As for `CCN1CCC2(CC1)COc1cc3c(cc12)N(C(=O)c1ccc(-c2ccc(-c4nnc(C)o4)cc2C)cc1)CC3`, the AC50 is 9.79 µM (active). Same read-out and setting: the figure for `C=C(C)C(=O)[O][Sn]([CH2]CCC)([CH2]CCC)[CH2]CCC` is 10.6 µM (active).

The target in the next experiment is rat Monoamine Oxidase, MAO-B, Peripheral (MAOBP), Maob (gene 25750) (UniProt P19643). Kind of experiment: NVS_ENZ_rMAOBP: NovaScreen (NVS) Enzymatic Assay for rat Monoamine Oxidase, MAO-B, Peripheral (MAOBP) (AID 2283242).
Chain of rat Monoamine Oxidase, MAO-B, Peripheral (MAOBP), Maob (gene 25750) (P19643 whole entry, looked up): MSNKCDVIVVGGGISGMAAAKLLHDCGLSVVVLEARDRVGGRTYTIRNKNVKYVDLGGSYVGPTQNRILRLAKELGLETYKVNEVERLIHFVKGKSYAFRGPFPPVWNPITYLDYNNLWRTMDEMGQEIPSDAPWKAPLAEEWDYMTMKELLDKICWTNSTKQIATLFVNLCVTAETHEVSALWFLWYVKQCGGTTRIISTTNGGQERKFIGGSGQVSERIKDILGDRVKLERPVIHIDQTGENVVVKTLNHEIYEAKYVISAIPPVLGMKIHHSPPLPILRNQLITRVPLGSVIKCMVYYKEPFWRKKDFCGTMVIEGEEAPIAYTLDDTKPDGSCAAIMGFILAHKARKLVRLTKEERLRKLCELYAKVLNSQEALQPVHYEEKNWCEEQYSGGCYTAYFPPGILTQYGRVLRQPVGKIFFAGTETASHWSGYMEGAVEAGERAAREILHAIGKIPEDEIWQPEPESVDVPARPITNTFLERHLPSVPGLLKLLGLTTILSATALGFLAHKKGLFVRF
Regarding `CCC(=O)C(CC(C)N(C)C)(c1ccccc1)c1ccccc1` (stereo not drawn), the AC50 was 4.1 µM (active). In the case of `C[C@]12CCC(=O)C[C@@H]1CC[C@@H]1[C@@H]2CC[C@]2(C)[C@@H](O)CC[C@@H]12`, the outcome was inactive. For `CC12CC1(C)C(=O)N(c1cc(Cl)cc(Cl)c1)C2=O` (stereo not drawn), the compound was classed as inactive. As for `CCN1CCC2(CC1)COc1cc3c(cc12)N(C(=O)c1ccc(-c2ccc(-c4nnc(C)o4)cc2C)cc1)CC3`, the AC50 was 19.5 µM (active).

The test system of a further experiment is rat Monoamine Oxidase, MAO-A, Central (MAOAC), gene 29253. Kind of experiment: NVS_ENZ_rMAOAC: NovaScreen (NVS) Enzymatic Assay for rat Monoamine Oxidase, MAO-A, Central (MAOAC) (AID 2283243).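 Also: potency refers to inhibition seen as signal drop below DMSO baseline.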 The gist of the method: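 Lysate-based radiometric enzyme assay using rat brain tissue; 1.5 h treatment; 25 uM single-point duplicate screen, concentration-response follow-up; loss of signal versus DMSO.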
In the case of `Oc1ccc(-c2ccccc2)cc1`, the AC50 was 13.8 µM (active). In the case of `O=S(=O)(c1ccc(Cl)cc1)c1ccc(Cl)cc1`, the outcome was inactive. Consider `COc1ccc(OC)c(C=O)c1`, for which the AC50 is 17.3 µM (active). Consider `CCN1CCC2(CC1)COc1cc3c(cc12)N(C(=O)c1ccc(-c2ccc(-c4nnc(C)o4)cc2C)cc1)CC3`, for which the AC50 was 23.4 µM (active). In the case of `N#CCc1ccc(Cl)cc1`, the half-maximal activity concentration (AC50) was 25 µM (active). For the compound `O=[N+]([O-])c1ccc2c3c(cccc13)CC2`, the AC50 was 6.28 µM (active).

With `CCOC(=O)Nc1cccc(OC(=O)Nc2ccccc2)c1`, the concentration at half-maximal activity (AC50) was 5.76 µM (active). Consider `Nc1cccc2ccccc12`, for which the AC50 was 25 µM (active).

A further experiment concerns the target Adenosine receptor A1 (Bos taurus) (UniProt P28190). Kind of experiment: NVS_GPCR_bAdoR_NonSelective: NovaScreen (NVS) G Protein-Coupled Receptor Assay for bovine Adenosine Receptor (AdoR), Non-selective Binding (AID 2283244). In short, it runs like this: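 Cell-free binding with membranes from bovine striatum: radioligand displaced by test chemical, read after 1 h by filtration and scintillation. Single-point 25 uM duplicate primary, 50 uM top concentration in follow-up curves, DMSO baseline.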
For `Cn1sc(Cl)cc1=O`, the compound was classed as inactive. `COc1cc(-c2ccc(N)c(OC)c2)ccc1N`: the compound was classed as inactive. In the case of `CC(C)(C)c1cc(O)ccc1O`, the call was inactive.

For the compound `CC(=O)[O][Hg][c]1ccccc1`, the AC50 is 25 µM (active). On to `O=C(O)C(F)(F)C(F)(F)C(F)(F)C(F)(F)C(F)(F)C(F)(F)C(F)(F)C(F)(F)C(F)(F)C(F)(F)F`, for which the compound was called inactive.

For the next experiment, the system named is guinea pig Leukotriene B4 Receptor (LTB4), gene 100379538. Put plainly: NVS_GPCR_gLTB4: NovaScreen (NVS) G Protein-Coupled Receptor Assay for guinea pig Leukotriene B4 Receptor (LTB4) (AID 2283247). The gist of the method:
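Membranes from guinea pig spleen incubated 2 h with radioligand and compound; bound counts measured by filtration and scintillation. Screened first at 25 uM in duplicate, then actives titrated to a 50 uM top concentration relative to DMSO.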
With `CC(=O)[O][Hg][c]1ccccc1`, the AC50 is 3.45 µM (active). Regarding `C=C(C)C(=O)[O][Sn]([CH2]CCC)([CH2]CCC)[CH2]CCC`, the AC50 is 6.14 µM (active). For `O=C(O)C(F)(F)C(F)(F)C(F)(F)C(F)(F)C(F)(F)C(F)(F)C(F)(F)C(F)(F)C(F)(F)C(F)(F)F`, the AC50 was 5.1 µM (active). Turning to `CN(C)N=O`, the compound was classed as inactive. For the compound `O=C(O)C(F)(F)C(F)(F)C(F)(F)C(F)(F)C(F)(F)C(F)(F)F`, the AC50 was 17.3 µM (active).

The next experiment has as its target guinea pig Leukotriene D4 Receptor (LTD4), CYSLTR1 (gene 100135514) (UniProt Q2NNR5). Put plainly: NVS_GPCR_gLTD4: NovaScreen (NVS) G Protein-Coupled Receptor Assay for guinea pig Leukotriene D4 Receptor (LTD4) (AID 2283248). The gist of the method:
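Guinea pig lung membrane preparation; bound radioligand measured by filter scintillation after 1 h, loss of signal versus DMSO marking displacement. Compounds tested at 25 uM in duplicate, hits retested to max 50 uM.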
As to `ClCCBr`, the result was inactive. For `COP(=S)(OC)Oc1ccc(Sc2ccc(OP(=S)(OC)OC)cc2)cc1`, the compound was classed as inactive. For the compound `CC(=O)[O][Hg][c]1ccccc1`, the half-maximal activity concentration (AC50) is 1.58 µM (active). As to `C=C(C)C(=O)[O][Sn]([CH2]CCC)([CH2]CCC)[CH2]CCC`, the AC50 was 1.86 µM (active). Turning to `O=C(O)C(F)(F)C(F)(F)C(F)(F)C(F)(F)C(F)(F)C(F)(F)C(F)(F)C(F)(F)C(F)(F)C(F)(F)F`, the compound was called inactive.

A word on the AC50: it is the midpoint of the concentration-response curve, whichever way the signal moves.
